# The supplement of paper PMC8728848
# Many of the other results were omitted from the sample, so the strongest signals are more common in it than they were.
# Legend:
# Assay in all cases: glycan array binding signal (z-score within array); higher = stronger binding
# Conditions in all cases: glycan notation: IUPAC condensed, linker removed
# [1] = biological target: Gal3S(b1-4)Glc
# Summary of the method: (§1)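 The Consortium for Functional Glycomics database supplied 3228 glycan arrays, of which those lacking an available protein sequence were dropped. The binding signal, a within-array Z-score, was averaged across arrays of the same protein sequence and across linkers. Negative scores can be read as non-binding.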
# [2] = biological target: Gal3S(b1-4)[Fuc(a1-3)]GlcNAc6S
# Summary of the method: as §1
# [3] = biological target: GalNAc(b1-3)Gal(a1-4)Gal(b1-4)GlcNAc(b1-3)Gal(b1-4)Glc
# Summary of the method: as §1
# [4] = biological target: GalNAc(b1-4)Gal(b1-4)Glc
# Summary of the method: as §1
# [5] = biological target: GlcNAc(b1-2)Man(a1-3)[GlcNAc(b1-2)Man(a1-6)]Man(b1-4)GlcNAc(b1-4)[Fuc(a1-6)]GlcNAc
# Summary of the method: as §1
# [6] = biological target: GlcNAc(b1-2)[GlcNAc(b1-6)]Man(a1-6)[GlcNAc(b1-2)Man(a1-3)]Man(b1-4)GlcNAc(b1-4)GlcNAc
# Summary of the method: as §1
# [7] = biological target: GlcNAc(b1-3)Gal(b1-4)GlcNAc(b1-2)[GlcNAc(b1-3)Gal(b1-4)GlcNAc(b1-6)]Man(a1-6)[GlcNAc(b1-3)Gal(b1-4)GlcNAc(b1-2)Man(a1-3)]Man(b1-4)GlcNAc(b1-4)GlcNAc
# Summary of the method: as §1
# [8] = biological target: GlcNAc(b1-3)Gal(b1-4)GlcNAc(b1-3)Gal(b1-4)GlcNAc(b1-3)GalNAc
# Summary of the method: as §1
# [9] = biological target: Man(a1-3)[Man(a1-6)]Man(b1-4)GlcNAc(b1-4)GlcNAc
# Summary of the method: as §1
# [10] = biological target: Man(a1-3)[Man(a1-6)]Man(b1-4)GlcNAc(b1-4)[Fuc(a1-6)]GlcNAc
# Summary of the method: as §1
# [11] = biological target: Neu5Ac(a2-3)Gal(b1-3)GlcNAc(b1-2)Man
# Summary of the method: as §1
# [12] = biological target: Neu5Ac(a2-3)Gal(b1-3)GlcNAc(b1-6)GalNAc
# Summary of the method: as §1
# [13] = biological target: Neu5Ac(a2-3)Gal(b1-3)[Fuc(a1-4)]GlcNAc
# Summary of the method: as §1
# [14] = biological target: Neu5Ac(a2-3)Gal(b1-3)[Fuc(a1-4)]GlcNAc(b1-3)Gal(b1-3)[Fuc(a1-4)]GlcNAc
# Summary of the method: as §1
# [15] = biological target: Neu5Ac(a2-3)Gal(b1-4)GlcNAc(b1-2)[Neu5Ac(a2-3)Gal(b1-4)GlcNAc(b1-6)]Man(a1-6)[Neu5Ac(a2-3)Gal(b1-4)GlcNAc(b1-2)Man(a1-3)][GlcNAc(b1-4)]Man(b1-4)GlcNAc(b1-4)GlcNAc
# Summary of the method: as §1
# [16] = biological target: Neu5Ac(a2-3)Gal(b1-4)GlcNAc(b1-3)Gal(b1-4)GlcNAc(b1-2)Man(a1-3)[Neu5Ac(a2-3)Gal(b1-4)GlcNAc(b1-3)Gal(b1-4)GlcNAc(b1-2)Man(a1-6)]Man(b1-4)GlcNAc(b1-4)GlcNAc
# Summary of the method: as §1
# [17] = biological target: Neu5Ac(a2-3)Gal(b1-4)[Fuc(a1-3)]GlcNAc(b1-3)GalNAc
# Summary of the method: as §1
# [18] = biological target: Neu5Ac(a2-3)Gal6S(b1-4)GlcNAc
# Summary of the method: as §1
# [19] = biological target: Neu5Ac(a2-3)Gal6S(b1-4)[Fuc(a1-3)]GlcNAc
# Summary of the method: as §1
# [20] = biological target: Neu5Ac(a2-3)[Neu5Ac(a2-6)]GalNAc
# Summary of the method: as §1
# [21] = biological target: Neu5Ac(a2-6)Gal(b1-4)GlcNAc(b1-2)Man(a1-3)[GlcNAc(b1-4)][Neu5Ac(a2-6)Gal(b1-4)GlcNAc(b1-2)Man(a1-6)]Man(b1-4)GlcNAc(b1-4)GlcNAc
# Summary of the method: as §1
# [22] = biological target: Neu5Ac(a2-6)Gal(b1-4)GlcNAc(b1-2)Man(a1-3)[Neu5Ac(a2-6)Gal(b1-4)GlcNAc(b1-2)Man(a1-6)]Man(b1-4)GlcNAc(b1-4)GlcNAc
# Summary of the method: as §1
# [23] = biological target: Neu5Ac(a2-6)Gal(b1-4)GlcNAc(b1-2)Man(a1-6)[Gal(b1-4)GlcNAc(b1-2)Man(a1-3)]Man(b1-4)GlcNAc(b1-4)GlcNAc
# Summary of the method: as §1
# [24] = biological target: Neu5Ac(a2-6)Gal(b1-4)GlcNAc(b1-2)[Neu5Ac(a2-6)Gal(b1-4)GlcNAc(b1-4)]Man(a1-3)[GlcNAc(b1-4)][Neu5Ac(a2-6)Gal(b1-4)GlcNAc(b1-2)[Neu5Ac(a2-6)Gal(b1-4)GlcNAc(b1-6)]Man(a1-6)]Man(b1-4)GlcNAc(b1-4)GlcNAc
# Summary of the method: as §1
# [25] = biological target: Neu5Ac(a2-8)Neu5Ac(a2-3)[GalNAc(b1-4)]Gal(b1-4)Glc
# Summary of the method: as §1
# [26] = biological target: Neu5Ac9Ac(a2-6)Gal(b1-4)GlcNAc
# Summary of the method: as §1
# [27] = biological target: Neu5Gc(a2-6)Gal(b1-4)GlcNAc
# Summary of the method: as §1
binder,measurement,setting,value
"Arath Fbox (Arabidopsis thaliana), NP_178341.1 (protein) EFTWGRKRRVKSESSPFDSFPEDCISYIISFTNPRDACVAATVSKTFESTVKSDIIWEKFLPADYESLIPPSRVFSSKKELYFSLCNDPVLFDDDKKSVWLEKASGKRCLMLSAMNLSIIWGDNPQYWQWIPIPESRFEKVAKLRDVCWFEIRGRTNTRVLSPRTRYSAYIVFKGVDKCYGFQNVAIEAAVGVVGQEPSRRLICFSEAIRRGRRNVVKPKQREDGWMEIELGEFFNDGGIMDNDEIEMSALETKQLNRKCGLIIQGIEIRPAKILAAAAASFLEQKLISEEDLNSAVDHHHHHH",glycan array binding signal (z-score),[1],1
same,glycan array binding signal (z-score),[2],2.7
same,glycan array binding signal (z-score),[3],-0.087
same,glycan array binding signal (z-score),[4],0.06
same,glycan array binding signal (z-score),[5],0.585
same,glycan array binding signal (z-score),[6],-0.389
same,glycan array binding signal (z-score),[7],0.161
same,glycan array binding signal (z-score),[8],-0.761
same,glycan array binding signal (z-score),[9],-0.721
same,glycan array binding signal (z-score),[10],-0.72
same,glycan array binding signal (z-score),[11],-0.092
same,glycan array binding signal (z-score),[12],-0.024
same,glycan array binding signal (z-score),[13],-0.597
same,glycan array binding signal (z-score),[14],0.221
same,glycan array binding signal (z-score),[15],-0.75
same,glycan array binding signal (z-score),[16],2.64
same,glycan array binding signal (z-score),[17],2.69
same,glycan array binding signal (z-score),[18],-0.45
same,glycan array binding signal (z-score),[19],-0.559
same,glycan array binding signal (z-score),[20],-0.205
same,glycan array binding signal (z-score),[21],-0.647
same,glycan array binding signal (z-score),[22],-0.41
same,glycan array binding signal (z-score),[23],3.21
same,glycan array binding signal (z-score),[24],-0.533
same,glycan array binding signal (z-score),[25],-0.467
same,glycan array binding signal (z-score),[26],-0.681
same,glycan array binding signal (z-score),[27],2.49
